Measurements taken from paper PMC7819943, “Rice protein-binding microarrays: a tool to detect cis-acting elements near promoter regions in rice”.
In all, about 39,000 sequences were measured (“fluorescence intensity (a.u.)”: median about 4,300, highest 2% from about 39,000 on). The list comes from a sample in which the highest values are over-represented; it also holds similar and randomly drawn sequences.

Each sequence was assayed against T1, OsSMF1 (Oryza sativa, UniProt Q6ZLB0 1-436) (assay: protein-binding microarray (RPBM); PBS, 2% BSA, 51.3 ng/ul salmon testes DNA, 50 uM zinc acetate, 200 nM TF, 25 C, 1 h; high values mean tight binding). Conditions: protein: recombinant; tags: N-terminal polyhistidine and DsRed monomer fusion (pET32a); chain copies: 2; label: CyDye5-dUTP incorporated in the synthesized complementary strand; 3' TTTTT single-stranded linker to array surface; dsDNA, one strand shown.
T1 sequence: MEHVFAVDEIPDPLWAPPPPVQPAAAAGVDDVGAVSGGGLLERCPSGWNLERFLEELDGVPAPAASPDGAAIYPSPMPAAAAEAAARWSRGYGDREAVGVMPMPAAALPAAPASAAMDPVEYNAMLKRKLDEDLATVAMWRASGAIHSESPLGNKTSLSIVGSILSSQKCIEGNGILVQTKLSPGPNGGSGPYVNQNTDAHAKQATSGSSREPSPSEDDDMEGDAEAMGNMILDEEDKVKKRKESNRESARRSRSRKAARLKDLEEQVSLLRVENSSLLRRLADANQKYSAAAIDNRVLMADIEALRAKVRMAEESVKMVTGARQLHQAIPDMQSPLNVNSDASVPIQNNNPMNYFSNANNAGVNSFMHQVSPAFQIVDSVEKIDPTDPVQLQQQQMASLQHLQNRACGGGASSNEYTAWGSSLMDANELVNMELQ
In short: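 Binding signal is reported as fluorescence intensity per feature (arbitrary units) from an Axon 4000B scanner. Incubation used 200 nM of each Ni–NTA-purified, N-terminally polyhistidine- and DsRed-fused transcription factor from E. coli BL21-CodonPlus on a double-stranded custom Agilent array for 1 h at 25 °C, with 50 µM zinc acetate in the buffer, followed by washing.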

| Sequence | binding signal |
| --- | --- |
| CTCCACCACGAGTCACGAGTCACGACCACCTCTCCGGTCTCGGAGTCACCTAGTGCAG | 4170 fluorescence intensity (a.u.) |
| CGGATCGAATTGCCACGTAAGCGGCACGTCAGTGCCATGTCGGAGTCACCTAGTGCAG | 20000 fluorescence intensity (a.u.) |
| GCAACATAACCCATCCTAGATTGCTATATATTGGGACGAACGGAGTCACCTAGTGCAG | 65500 fluorescence intensity (a.u.) |
| TCAAATTGTCACATAAGCGTCATGTCAATGCCACGTCAGACGGAGTCACCTAGTGCAG | 27200 fluorescence intensity (a.u.) |
| AAAAGCCCACCACCACCCAACCCGCCCAACGCCACGTCACCGGAGTCACCTAGTGCAG | 24800 fluorescence intensity (a.u.) |
| AAGAGTCGGGTTGTGCTGACCCAAAAGCACGACAGCCCATCGGAGTCACCTAGTGCAG | 3250 fluorescence intensity (a.u.) |
| TCCCTCCTCCCCGTCGTCACAAGCCACGTCATCGATCCGCCGGAGTCACCTAGTGCAG | 40000 fluorescence intensity (a.u.) |
| ACCCATATAATTAAGGTGCCAATGCTGCTAATACTCTCTCCGGAGTCACCTAGTGCAG | 46100 fluorescence intensity (a.u.) |
| CAATGCTAGCCGCGCAATCTGCGCGGGCCACCATGCTATTCGGAGTCACCTAGTGCAG | 3430 fluorescence intensity (a.u.) |
| CCAGGATAAAATAAAGGTTGTATGTTACAAATGTTTGATCCGGAGTCACCTAGTGCAG | 42200 fluorescence intensity (a.u.) |
| CGCCATGTGTCAACTGGCATGGCCGTGCGCTGGCACACACCGGAGTCACCTAGTGCAG | 5160 fluorescence intensity (a.u.) |
| GTGGTGCTACAGTAAATATTTGCTAATGATAGATTAATTACGGAGTCACCTAGTGCAG | 7300 fluorescence intensity (a.u.) |
| CATGCGATACTACCCCAACGGCCTCGACGACGGCTGCGCCCGGAGTCACCTAGTGCAG | 26900 fluorescence intensity (a.u.) |
| TAAATGTTCGTGTGGCATGCCACATCAGCACCACGTAGGACGGAGTCACCTAGTGCAG | 21400 fluorescence intensity (a.u.) |
| TGTTCCAACCCGCTCCGTGTGCTGACGTGGCATGACATGGCGGAGTCACCTAGTGCAG | 44900 fluorescence intensity (a.u.) |
| GACATGTAGGACCCACGTGAGTCAATGACACGTGGGTCAGCGGAGTCACCTAGTGCAG | 23800 fluorescence intensity (a.u.) |
| TGTGGTGTGTGTGTGGCTGAAACCGCGAGGCCGCCGCGAGCGGAGTCACCTAGTGCAG | 3440 fluorescence intensity (a.u.) |
| TAGTACCAAAGTATTTGTGTGTCACTATGATGTCCTGCCTCGGAGTCACCTAGTGCAG | 6010 fluorescence intensity (a.u.) |
| AAGAGATGGGGATTAAACCAATTGGGCCGAAAGATATGTCCGGAGTCACCTAGTGCAG | 41200 fluorescence intensity (a.u.) |
| TCCTTCGATTCCAAGCATATAGTAATATATGACACGATGCCGGAGTCACCTAGTGCAG | 5000 fluorescence intensity (a.u.) |
| GGAAGCGGCTGCTGACAATGGGGATTAGATAGGCTAAGGGCGGAGTCACCTAGTGCAG | 3700 fluorescence intensity (a.u.) |
| CCCCTCCGCCTCGTCCCCATCGGCCACTGCCACCACCGCCCGGAGTCACCTAGTGCAG | 3700 fluorescence intensity (a.u.) |
| AACCACGTATGCGCCACGTCATCCAAAACCGCCTTCAAAACGGAGTCACCTAGTGCAG | 14400 fluorescence intensity (a.u.) |
